Test [1] in a line: qHTS assay to identify small molecule agonists of the estrogen receptor alpha (ER-alpha) signaling pathway in the presence of an antagonist - cell viability counter screen (AID 1259386).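 Further: cells exposed to compounds for 22 h at 37 °C before the viability read; nearly all actives have a fitted effect of over 30% in size.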 Further: potency means the concentration at half of the fitted maximal effect. The essentials: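 Cytotoxicity was measured in parallel with the ERE-luciferase agonist screen, in the same wells. The cells were VM7Luc4E2, which endogenously express ER-alpha, and treatment was with compounds plus 10.0nM ICI-182,780 for 22hr.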

Test [2] has as its target Progesterone receptor (Homo sapiens) (UniProt P06401). Put plainly: qHTS assay to identify small molecule agonists of the progesterone receptor (PR) signaling pathway (AID 1346784; calls by dose curve; further: nearly all actives have a fitted effect of over 30% in size). The gist of the method:
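Compounds were tested for PR agonism in HEK 293T cells bearing a beta-lactamase gene under UAS control. Treatment lasted 16 hr at 37C; signal came from fluorescence of a FRET substrate.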

Test [3] has the same target. Briefly: qHTS assay to identify small molecule antagonists of the progesterone receptor (PR) signaling pathway (AID 1346795; active means well fitted inhibition curve with a large enough effect in the signal ratio in the repeat runs, not every such curve was filed as active; the % refers to the signal ratio). The essentials:
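In HEK293T cells bearing the PR-UAS-bla reporter, compound effects on promegestone-driven (1 nM) beta-lactamase expression are assessed after 16 hr using a fluorescent FRET substrate incubated 2 hr at room temperature.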

The nature of test [4]: qHTS assay to identify small molecule antagonists of the progesterone receptor (PR) signaling pathway - cell viability counter screen (AID 1346798). Further: series mostly up to about 92 µM; nearly all actives have a fitted effect of over 50% in size. The gist of the method:
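Following a 4 hr attachment, PR-UAS-bla HEK293T cells in charcoal-stripped FBS medium were exposed to compounds with R5020 for 16 hr; CellTiter-Glo was added and luminescence read after 30 min at room temperature.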

Test [5] in a line: qHTS assay to identify small molecule antagonists of the TGF-beta/Smad signaling pathway - cell viability counter screen (AID 1346824). Further: nearly all actives have a fitted effect of over 50% in size. The gist of the method:
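SBE-bla HEK 293T cells were plated overnight at 37 C, then given compounds in DMSO plus TGF-beta1 (added as 0.25 ng/mL solution) for 5 hr. After the bla read, CellTiter-Glo was added to the same wells and luminescence read after 30 min at room temperature.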

A short description of test [6]: qHTS assay to identify small molecule agonists of the TGF-beta/Smad signaling pathway - cell viability counter screen (AID 1346829). Further: top concentration of the series differs between compounds; nearly all actives have a fitted effect of over 45% in size. The essentials:
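SBE-bla HEK 293T cells plated overnight, compound exposure 5 hr at 37 C. Viability read in the same wells by CellTiter-Glo luminescence after 30 min at room temperature, following the beta-lactamase read.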

In test [7] the target is Thyrotropin-releasing hormone receptor (Homo sapiens) (UniProt P34981). Briefly: qHTS assay to identify small molecule antagonists of the thyrotropin-releasing hormone receptor (TRHR) signaling pathway (AID 1346877; active means well fitted inhibition curve with a large enough effect in the repeat runs, not every such curve was filed as active; further: series mostly up to about 51 µM). The gist of the method: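 Antagonism is measured as suppression of the calcium response to 1 nM TRH in TRHR-HEK293 cells that have been dye-loaded for 2 h at 37 °C after overnight plating. Each compound is tested at 15 concentrations in triplicate.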
Chain of Thyrotropin-releasing hormone receptor (Homo sapiens) (P34981 whole entry, looked up): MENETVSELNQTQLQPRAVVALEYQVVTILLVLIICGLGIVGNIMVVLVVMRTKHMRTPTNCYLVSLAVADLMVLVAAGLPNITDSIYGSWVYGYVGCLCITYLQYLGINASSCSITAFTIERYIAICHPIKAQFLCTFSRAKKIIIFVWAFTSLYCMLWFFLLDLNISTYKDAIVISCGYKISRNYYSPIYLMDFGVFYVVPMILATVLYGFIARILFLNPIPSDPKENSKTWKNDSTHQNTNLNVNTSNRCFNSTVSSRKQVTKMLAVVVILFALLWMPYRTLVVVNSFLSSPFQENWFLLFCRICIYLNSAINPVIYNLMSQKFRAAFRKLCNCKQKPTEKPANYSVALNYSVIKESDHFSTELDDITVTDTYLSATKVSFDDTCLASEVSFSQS

Test [8] shares this target. Briefly: qHTS assay to identify small molecule agonists of the thyrotropin-releasing hormone receptor (TRHR) signaling pathway (AID 1346891; calls by dose curve; further: series mostly up to about 58 µM). The gist of the method: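 Screening of agonists relied on calcium signalling in HEK293 cells expressing human TRHR: dye loading 2 h at 37 °C preceded compound addition and a 3-min fluorescence time course.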
A short description of test [9]: Human pregnane X receptor (PXR) small molecule agonists, qHTS cell viability counter screen (AID 1346977). Further: nearly all actives have a fitted effect of over 50% in size. Further: potency means the concentration at half of the fitted maximal effect. The gist of the method: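 Tox21 qHTS format; PXR-Luc HepG2, 2,000/well, charcoal-stripped FBS 5%. Cpd exposure 24hr. Read: CellTiter-Fluor fluorescence, multiplexed with luciferase.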
Test [10] is described as follows: Caspase-3/7 induction in HepG2 cells by small molecules, qHTS assay (AID 1346978). Further: nearly all actives have a fitted effect of over 15% in size. Further: potency means the concentration at half of the fitted maximal effect. The essentials:
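Wild-type HepG2 cells (2,000/well) were settled 5 h at 37 C, 5% CO2, then exposed to compounds in DMSO for 17 h. Caspase-3/7 activity was read by luminescence 30 min after adding Caspase-Glo 3/7 reagent at room temperature.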

The nature of test [11]: Caspase-3/7 induction in CHO-K1 cells by small molecules, qHTS cell viability counter screen (AID 1346979). Further: nearly all actives have a fitted effect of over 35% in size. The gist of the method:
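CellTiter-Fluor viability check, qHTS format: wild-type CHO-K1, 16hr compound treatment, 1hr reagent incubation, fluorescence read.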

Test [12] is described as follows: Caspase-3/7 induction in CHO-K1 cells by small molecules, qHTS assay (AID 1346980). Further: nearly all actives have a fitted effect of over 15% in size. Further: potency means the concentration at half of the fitted maximal effect. The essentials: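 Wild-type cells were seeded at 1,500 per well and settled 5 hr at 37 C, 5% CO2, then exposed to DMSO-dissolved compounds for 17 hr. Caspase-Glo 3/7 reagent was added, and luminescence was read after 30min at room temperature.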
A short description of test [13]: Caspase-3/7 induction in HepG2 cells by small molecules, qHTS cell viability counter screen (AID 1346981). Further: series mostly up to about 92 µM; nearly all actives have a fitted effect of over 30% in size. The gist of the method: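 Cell viability is measured as a cytotoxicity counter screen alongside the Caspase-Glo 3/7 readout in identical wells. Wild-type HepG2 cells are treated with test compounds for 16 hr at 37 C before CellTiter-Fluor addition and a 1-hr incubation.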

Test [14] deals with Nuclear receptor subfamily 1 group I member 2 (Homo sapiens) (UniProt O75469). Put plainly: Human pregnane X receptor (PXR) small molecule agonists, qHTS assay (AID 1346982). Further: nearly all actives have a fitted effect of over 35% in size. Further: potency means the concentration at half of the fitted maximal effect. The gist of the method: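 Cells: HepG2 stably carrying PXR-Luc. Medium held 5% charcoal-stripped FBS. Compounds in DMSO added after 5 hr plating, incubated 24 hr, then luminescence quantified with ONE-Glo.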
Chain of Nuclear receptor subfamily 1 group I member 2 (Homo sapiens) (O75469 whole entry, looked up): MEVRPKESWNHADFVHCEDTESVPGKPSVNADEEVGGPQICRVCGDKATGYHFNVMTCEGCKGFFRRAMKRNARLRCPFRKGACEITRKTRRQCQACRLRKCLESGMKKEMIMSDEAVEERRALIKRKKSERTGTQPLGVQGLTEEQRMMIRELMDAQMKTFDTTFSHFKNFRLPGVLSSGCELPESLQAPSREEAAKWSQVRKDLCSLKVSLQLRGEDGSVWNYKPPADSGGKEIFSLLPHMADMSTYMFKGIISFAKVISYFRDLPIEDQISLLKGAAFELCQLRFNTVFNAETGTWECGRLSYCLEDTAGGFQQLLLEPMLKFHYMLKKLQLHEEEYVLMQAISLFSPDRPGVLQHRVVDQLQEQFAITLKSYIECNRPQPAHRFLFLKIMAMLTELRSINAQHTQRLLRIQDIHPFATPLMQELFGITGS

The target of test [15] is Cytochrome P450 2D6 (Homo sapiens) (UniProt P10635). Briefly: Cytochrome P450 Family 2 Subfamily D Member 6 (CYP2D6) small molecule antagonists: luciferase reporter qHTS assay (AID 1671196). Further: nearly all actives have a fitted effect of over 50% in size. Further: potency means the concentration at half of the fitted maximal effect. The essentials: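 Enzyme and proluciferin substrate were first combined with test chemical for 10 min at room temperature. Adding NADPH regeneration solution started a 1 h reaction, stopped with luciferin detection reagent and read by luminescence 20 min later.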
Chain of Cytochrome P450 2D6 (Homo sapiens) (P10635 whole entry, looked up): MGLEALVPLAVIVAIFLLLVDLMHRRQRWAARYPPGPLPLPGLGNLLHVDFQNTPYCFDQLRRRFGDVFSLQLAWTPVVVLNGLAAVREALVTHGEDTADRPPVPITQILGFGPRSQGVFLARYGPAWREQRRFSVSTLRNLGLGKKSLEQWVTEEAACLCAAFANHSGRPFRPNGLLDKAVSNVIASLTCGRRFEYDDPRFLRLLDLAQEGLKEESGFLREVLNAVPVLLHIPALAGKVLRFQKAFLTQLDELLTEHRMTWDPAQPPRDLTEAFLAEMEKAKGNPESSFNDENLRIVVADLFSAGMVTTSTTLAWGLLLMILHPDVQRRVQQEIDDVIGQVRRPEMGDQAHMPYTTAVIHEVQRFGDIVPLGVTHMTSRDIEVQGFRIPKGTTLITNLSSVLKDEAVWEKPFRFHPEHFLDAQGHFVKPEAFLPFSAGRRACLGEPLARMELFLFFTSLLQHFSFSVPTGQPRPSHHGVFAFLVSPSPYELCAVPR

Test [16] can be described thus: qHTS assay to identify small molecule agonists of the progesterone receptor (PR) signaling pathway - cell viability counter screen (AID 1346799; calls by dose curve; further: nearly all actives have a fitted effect of over 45% in size). The gist of the method:
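Here, 3,000 PR-UAS-bla HEK293T cells per well were treated with compounds for 16 hr after a 6 hr preincubation at 37C and 5% CO2; cell viability is the CellTiter-Glo luminescence signal.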

Test [17] in a line: qHTS assay to identify small molecule agonists of the TGF-beta/Smad signaling pathway (AID 1346859; active means well fitted activation curve with a large enough effect in the signal ratio in the repeat runs, not every such curve was filed as active; the % refers to the signal ratio; further: series mostly up to about 77 µM). The gist of the method:
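Each well held 4,000 SBE-bla HEK 293T cells incubated overnight before compound addition; 5 hr later the cleavable FRET substrate went on for 2 hr at room temperature, and fluorescence was read at two emissions.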

Test [18] has as its target Nuclear receptor subfamily 1 group I member 2 (Homo sapiens) (UniProt O75469). Briefly: CYP3A4 induction through human pregnane X receptor (PXR) by small molecules, qHTS assay (AID 1346984). Further: nearly all actives have a fitted effect of over 40% in size. The essentials: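 Quantitative HTS in DPX-2 cells, i.e. HepG2 transfected with PXR response element and CYP3A4-promoter luciferase. Compounds in DMSO incubated 24hr at 37C; then P450-Glo CYP3A4 substrate, 3uM final, 3hr; One-Glo luminescence.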

The target is the same in test [19]. Put plainly: Human pregnane X receptor (PXR) activation by small molecules, qHTS assay (AID 1346985). Further: nearly all actives have a fitted effect of over 40% in size. The essentials:
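DPX-2 cells (HepG2 co-transfected with a PXR response element and a CYP3A4-promoter luciferase construct) were seeded at 2,000 per well, rested 5 hr at 37C, then exposed to DMSO-dissolved compounds for 24 hr. Activation was read as luciferase luminescence.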

Results on ten compounds are retold here after PubChem BioAssay (Tox21).

Several values for one entry are separate records, joined by “and”; a condition that tells them apart may be missing. Equal values may be shown once. Results filed as inconclusive are left out. Where a structure was tested more than once in an assay, its records may differ in their call. Activity calls are given as the source filed them. Unless noted, the call rests on the fitted dose curve; in most records, active means well fitted curve in the direction sought with a large enough effect in the repeat runs; inconclusive means weak or mixed curves; inactive means no such curve, though single readings can be large; an effect the other way counts as inactive or inconclusive.

Chain of Progesterone receptor (Homo sapiens) (P06401 whole entry, looked up): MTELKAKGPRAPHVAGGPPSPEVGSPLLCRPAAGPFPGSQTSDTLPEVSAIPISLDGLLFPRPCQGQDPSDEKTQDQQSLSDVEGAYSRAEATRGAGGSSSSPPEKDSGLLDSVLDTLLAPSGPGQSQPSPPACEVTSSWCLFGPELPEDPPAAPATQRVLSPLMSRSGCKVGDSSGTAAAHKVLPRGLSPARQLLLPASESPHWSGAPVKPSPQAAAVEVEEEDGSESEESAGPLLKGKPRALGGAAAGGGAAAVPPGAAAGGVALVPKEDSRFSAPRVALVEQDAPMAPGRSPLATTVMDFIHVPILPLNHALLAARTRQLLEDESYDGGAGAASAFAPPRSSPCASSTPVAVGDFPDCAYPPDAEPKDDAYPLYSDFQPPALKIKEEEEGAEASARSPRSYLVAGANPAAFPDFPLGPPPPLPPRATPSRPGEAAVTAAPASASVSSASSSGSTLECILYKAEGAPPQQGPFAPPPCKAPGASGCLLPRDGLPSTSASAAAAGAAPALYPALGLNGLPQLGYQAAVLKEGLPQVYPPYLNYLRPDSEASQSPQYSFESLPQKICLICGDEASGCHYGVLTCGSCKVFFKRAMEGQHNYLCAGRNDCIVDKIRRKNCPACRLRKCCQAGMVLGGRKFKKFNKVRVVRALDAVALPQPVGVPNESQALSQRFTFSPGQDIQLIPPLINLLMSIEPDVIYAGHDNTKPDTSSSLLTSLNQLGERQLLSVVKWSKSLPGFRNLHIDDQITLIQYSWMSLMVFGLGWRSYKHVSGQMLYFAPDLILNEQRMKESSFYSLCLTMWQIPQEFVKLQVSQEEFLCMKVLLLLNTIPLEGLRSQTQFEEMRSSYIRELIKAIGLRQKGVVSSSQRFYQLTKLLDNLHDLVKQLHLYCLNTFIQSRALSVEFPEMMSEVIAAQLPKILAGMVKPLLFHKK

For `O=C(Nc1cccc2c(=O)cc(-c3nn[nH]n3)oc12)c1ccc(OCCCCc2ccccc2)cc1`, the Potency result in test [1], in test [2], in test [3], in test [4], in [5] and in test [6] was “inactive” each time. The Potency result in test [8], in test [9], in test [10], in [11], in test [12] and in test [13] was “inactive” each time. In addition, the Potency result in test [14] and in [15] was “inactive” in each case. Besides, in test [7], the compound was classed as inactive.

In the case of `CO[C@]1(NC(=O)CSC(F)F)C(=O)N2C(C(=O)O)=C(CSc3nnnn3CCO)CO[C@H]21`, the Potency entry in test [1], in test [2], in test [4], in test [16], in test [5] and in [6] was “inactive” each time. Besides, the Potency entry in [17], in test [8], in [9], in test [10], in test [12] and in test [13] was “inactive” each time. Also, the compound was classed as inactive in test [7].

Take `CC/C=C1/OC(=O)c2ccccc21`: the Potency result in test [1], in test [2], in [3], in [4], in [5] and in [6] was “inactive” each time. In addition, the Potency entry in [8], in [9], in test [10] and in [11] was “inactive” each time. Besides, the call in test [7] was inactive.

With `Cc1ccco1`, the Potency entry in [1], in test [2], in test [4], in [16], in [5] and in [6] was “inactive” throughout. Besides, the Potency result in test [17], in [8], in [9], in test [10], in test [11] and in test [12] was “inactive” throughout. Besides, the Potency entry in test [13] and in test [14] was “inactive” in each case. In addition, the compound was classed as inactive in [7]. The Potency in test [15] was 34.8 µM (active).

Regarding `c1ccc2c(c1)CCc1ccccc1N2`, the Potency entry in [1], in test [2], in test [4], in [16], in [5] and in test [6] was “inactive” each time. Further, the Potency entry in test [17], in [8], in test [9], in test [10], in [12] and in test [13] was “inactive” throughout. In addition, the compound was classed as inactive in [7].

In the case of `C[C@@H]1CC(=O)NN=C1c1ccc(NN=C(C#N)C#N)cc1`, the Potency in test [1] is 26.6 µM (active); in [9] it was 16.8 µM (active) and 21.1 µM (active); in test [10], 29.8 µM (active); in [12] it was “inactive and 13.3 µM (active)”; in test [14], 11.9 µM (active) and 21.1 µM (active). The Potency result in [2], in test [4], in test [16], in test [5], in [6] and in test [17] was “inactive” throughout. For the same compound, the Potency result in [8], in [18], in test [19] and in test [15] was “inactive” each time. In [7], the compound was classed as inactive.

Turning to `O=C(O)CCCCCCCCCCCBr`, the Potency result in test [1], in test [2], in [3], in [4], in [5] and in [6] was “inactive” each time. In addition, the Potency result in test [8], in test [9], in test [10], in test [12], in test [13] and in test [14] was “inactive” throughout. Also, the outcome in test [7] was inactive.

For `Brc1cc(Br)c(Oc2cc(Br)c(Br)cc2Br)cc1Br`, the Potency entry in [1], in test [2], in test [3], in [5], in test [6] and in test [8] was “inactive” in each case. For the same compound, the Potency entry in test [9], in test [10], in test [11], in [12], in test [13] and in test [15] was “inactive” in each case. For the same compound, the compound was classed as inactive in [7]. The Potency in test [14] is 29.9 µM (active).

With `Cc1ccc(C(C)(C)O)cc1`, the Potency result in test [1], in [2], in [4], in test [16], in test [5] and in test [6] was “inactive” each time. The Potency result in test [17], in test [8], in [9], in [10], in [11] and in test [12] was “inactive” throughout. For the same compound, the Potency result in [13] and in test [14] was “inactive” throughout. Further, the call in [7] was inactive.

Turning to `CC1(C)[C@@H](OC(=O)CCC(=O)O)CC[C@]2(C)[C@H]3C(=O)C=C4[C@@H]5C[C@@](C)(C(=O)O)CC[C@]5(C)CC[C@@]4(C)[C@]3(C)CC[C@@H]12`, the Potency entry in [1], in test [2], in test [3], in test [16], in test [5] and in test [6] was “inactive” in each case. Also, the Potency entry in test [17], in [8], in test [9], in test [10], in [11] and in test [12] was “inactive” each time. In [13], the Potency entry is “inactive”. The outcome in test [7] was inactive.
